Source: PubChem (National Center for Advancing Translational Sciences (NCATS))
TrxR1 substrate = is turned over as a substrate by rat TrxR1; O89049; purified TrxR1 substrate turnover, NADPH consumption readout; Potency, µM (doses to about 114 µM), for the others: at the top dose activity change, negative = substrate turnover; 390,000 tested, 0.01% active; also: % is scaled to controls: 0 for no effect and ±100 for the full control effect; nearly all actives have a fitted effect of over 50% in size
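Rat TrxR1, dispensed at 90 nM, was prereduced with 400 uM NADPH (final) for 5 min at ~22 deg C, then incubated with compound 15 min before 400 uM selenite. A first-read NADPH fluorescence drop versus no-compound background flagged substrates.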
Nrf2 block = blocks Nrf2 signaling; A549 ARE-Fluc reporter, luciferase luminescence, 18-24 h; Potency, µM (top dose mostly 46 µM), for inactives: at the highest dose activity change, negative = inhibition, actives largely listed as inhibitors; 360,000 tested, 2.1% active; AID 504444; also: % is scaled to controls: 0 for no effect and ±100 for the full control effect; nearly all actives have a fitted effect of over 60% in size
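A549 ARE_Fluc cells (5000/well, 5% FBS OPTI-MEM) pre-incubated 2 h, then treated with compounds 18-24 h at 37C/5% CO2 in concentration-response. CellTiter-Fluor viability read first; BugLite luciferase luminescence after 15 min at room temperature gives Nrf2 activity.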
A549 tox = A549 cytotoxicity, counter-screen for Nrf2 inhibitors | A549 ARE-Fluc cells, CellTiter-Fluor viability, 18-24 h | Potency, µM (highest dose often 46 µM), inactives show top-dose activity change, negative = cytotoxicity, usual class: inhibitors | 390,000 tested, 0.16% active | AID 504648; also: % is scaled to controls: 0 for no effect and ±100 for the full control effect
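A549 ARE-Fluc cells in 5% FBS OPTI-MEM, 5000 cells/well, rested 2 h then exposed to compounds in concentration-response for 18-24 h at 37 °C. Viability by CellTiter-Fluor fluorescence (Ex 405/Em 525) after 30 min; luciferase luminescence (BugLite, 15 min, RT) read afterwards.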
Nrf2 ARE act = Nrf2 pathway activation; 410,000 tested, 0.31% active; AREc32 ARE-luciferase reporter (MCF7-derived line), luminescence, 24 h; AID 624171; Potency, µM (titrated, usually from 46.1 µM), inactives show at the top dose activation, usual class: activators; also: % of control where 0% means no effect; nearly all actives have a fitted effect of over 65% in size
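Luciferase luminescence (Steady-Glo, 30 min at room temperature) served as the read-out of ARE activation in AREc32 cells treated with compounds for 24 hr at 37 deg C.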
GALK inhibitor = blocks human galactokinase activity; P51570; Purified GALK, Kinase-Glo residual ATP luminescence; Potency, µM (top dose mostly 57.5 µM), for the others: top-dose activity change, negative = inhibition, hits mostly inhibitors; 270,000 tested, 0.007% active; AID 1868; also: % is scaled to controls: 0 for no effect and ±100 for the full control effect
Target sequence (P51570 whole entry, looked up): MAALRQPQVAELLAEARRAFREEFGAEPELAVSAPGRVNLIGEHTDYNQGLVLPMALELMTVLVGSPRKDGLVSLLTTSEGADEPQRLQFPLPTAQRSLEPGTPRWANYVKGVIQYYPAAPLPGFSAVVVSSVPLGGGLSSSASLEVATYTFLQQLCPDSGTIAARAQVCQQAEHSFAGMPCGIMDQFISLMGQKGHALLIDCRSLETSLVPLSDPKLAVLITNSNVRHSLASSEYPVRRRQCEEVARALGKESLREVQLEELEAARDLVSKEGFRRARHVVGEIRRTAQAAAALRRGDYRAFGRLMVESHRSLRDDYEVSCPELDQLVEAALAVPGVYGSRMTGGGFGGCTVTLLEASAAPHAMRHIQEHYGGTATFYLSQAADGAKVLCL
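5 nM enzyme, 35 uM ATP, 100 uM galactose, 20 mM HEPES pH8.0, 5 mM MgCl2; 1 h RT; residual ATP by Kinase-Glo Plus luminescence, qHTS format.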
TrxR1 inh = blocks rat thioredoxin reductase 1; recombinant rTrxR1, NADPH fluorescence consumption, selenite substrate; Potency, µM (doses to about 114 µM), without a hit: at the highest dose activity change, negative = inhibition, usual class: inhibitors; 390,000 tested, 1% active; AID 588453; also: % is scaled to controls: 0 for no effect and ±100 for the full control effect; nearly all actives have a fitted effect of over 65% in size
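Rat TrxR1 (90 nM in the dispensed reagent) was pre-reduced with 400 uM NADPH for 5 min at room temperature, then incubated with compound for 15 min. After 400 uM selenite was added, NADPH fluorescence (Ex 340/Em 450 nm) was followed for 8 min.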
The depositor's hits bear a star; ? = inconclusive; . = no result shown; [ ] = remark or other dose. The list is not random: actives were taken first. Their share in the collection is about 3%. Calls follow the shape of the dose curve; as a rule, active = well fitted curve in the direction sought with a large enough effect; inconclusive = small, poorly fitted or top-dose-only effect, or another doubt; inactive = no such curve, though single readings can be large; an effect the other way counts as inactive or inconclusive. Potency is read from the fitted curve at half-maximal effect.

SMILES	TrxR1 substrate	Nrf2 block	A549 tox	Nrf2 ARE act	GALK inhibitor	TrxR1 inh
COc1cc2nc(SCC(=O)Nc3c(C)cc(C)cc3C)n3nc(CCn4c(C)nc5ccccc54)nc3c2cc1OC	1%	6%	1%	2%	.	10%
COc1ccc(-c2cnnc(N/N=C/c3ccc(O)cc3)n2)cc1	7%[57.1 µM]	19%	-9%	28%	3%	-2%[57.1 µM]
COc1ccc(Cn2nnnc2CN(Cc2cc3ccc(C)cc3[nH]c2=O)C2CCCC2)cc1	8%	21µM*	?	1%	2%	10%
Cn1c(C(=O)N2CCN(c3cccc(C(F)(F)F)c3)CC2)cc2sccc21	-6%	26µM*	-29%	0%	-3%	8%
Clc1ccc(-c2csc(N/N=C/c3cccnc3)n2)c(Cl)c1	5%[57.1 µM]	13µM*	2%	5%	-1%	-9%[57.1 µM]
COC(=O)C1=C(C)N(Cc2ccc(C)cc2)C(=O)/C1=C\c1ccc(O)c(OC)c1	-15%	.	0%	?	-2%	?
COc1ccc2nc(-c3ccc(N(C)C)cc3)sc2c1	.	0.33µM*	?	.	.	.
Cc1ccc(-c2nnc(Sc3nc4ccccc4o3)c3ccccc23)cc1	1%	-21%	-2%[1.84 µM]	2%	5%	-35%
CCOC(=O)[C@@H]1[C@H]2COc3cc(OC)ccc3[C@@H]2N2C(=O)N(c3ccc(C(F)(F)F)cc3)C(=O)[C@@]12C	-1%[57.1 µM]	5%	-5%	1%	.	10%[57.1 µM]
Cc1ccc(C)c(Oc2cc(NC(=O)CCCn3nc(C)c([N+](=O)[O-])c3C)cc([N+](=O)[O-])c2)c1	-7%	23µM*	?	3%	-1%	15%
Cc1ccc(NC(=O)C2CCN(S(=O)(=O)c3ccc(N4CCCC4=O)cc3)CC2)cc1Cl	-7%	10µM*	-5%	0%	1%	13%
COC(=O)CSc1[nH]c2ccc(F)cc2c1[N+](=O)[O-]	-2%	-3%	-8%	11%	0%	35µM*
O=[N+]([O-])c1ccccc1NCc1ccc(O)c2ncccc12	.	6.5µM*	?	.	.	.
Nc1[nH]c2cc([N+](=O)[O-])ccc2c1-c1ccccn1	-4%	-24%	13µM*	3%	2%	7%
CN1CC(c2ccc(Cl)c(Cl)c2)[C@@]2(COc3ccccc3C2=O)[C@@]12C(=O)Nc1ccccc12 (some centres not stated)	2%[57.1 µM]	18µM*	?	0%	1%	23%[57.1 µM]
COc1ccc2sc(N(CCN(C)C)C(=O)/C=C/c3cccs3)nc2c1	-9%	-8%	-1%	10µM*	8%	-22%
Cc1ccc(NC(=O)CS(=O)(=O)c2nc(-c3ccc(C)cc3)cn2-c2ccc(C)cc2)cc1	-7%	?	0%	6%	.	19%
O=S(=O)(Nc1ccc(-c2ccc(N3CCCC3)nn2)cc1)c1ccc(OC(F)(F)F)cc1	-4%[57.1 µM]	.	-14%	1%	.	18%[57.1 µM]
C(=C\c1c[nH]c2ccccc12)/c1ccnc2ccccc12	3%	.	.	.	.	16%
CCOC(=O)c1ccccc1NC(=O)c1sc2ccccc2c1Cl	8%	?	-2%	4%	.	16%
CC(C)(C)OC(=O)NCC(=O)NNC(=O)c1nc2ccccc2[nH]1	.	-5%	7%	.	.	.
Cc1nc2ccn(Cc3ccco3)c(=O)c2cc1C(=O)N1CCN(c2ccc(F)cc2)CC1	3%[57.1 µM]	?	16%	13%	.	0%[57.1 µM]
CCOCCCn1c(C)nc2c(c1=O)c1nc3ccccc3nc1n2CCC1=CCCCC1	54%	13µM*	?	0%	1%	26%
O=c1c2ccccc2oc2cc(Br)ccc12	12%[57.1 µM]	?	2%	?	.	10%[2.29 µM]
